# Molecular target: T1, Transcription intermediary factor 1-alpha (Homo sapiens) (UniProt O15164)
# T1 sequence (whole entry): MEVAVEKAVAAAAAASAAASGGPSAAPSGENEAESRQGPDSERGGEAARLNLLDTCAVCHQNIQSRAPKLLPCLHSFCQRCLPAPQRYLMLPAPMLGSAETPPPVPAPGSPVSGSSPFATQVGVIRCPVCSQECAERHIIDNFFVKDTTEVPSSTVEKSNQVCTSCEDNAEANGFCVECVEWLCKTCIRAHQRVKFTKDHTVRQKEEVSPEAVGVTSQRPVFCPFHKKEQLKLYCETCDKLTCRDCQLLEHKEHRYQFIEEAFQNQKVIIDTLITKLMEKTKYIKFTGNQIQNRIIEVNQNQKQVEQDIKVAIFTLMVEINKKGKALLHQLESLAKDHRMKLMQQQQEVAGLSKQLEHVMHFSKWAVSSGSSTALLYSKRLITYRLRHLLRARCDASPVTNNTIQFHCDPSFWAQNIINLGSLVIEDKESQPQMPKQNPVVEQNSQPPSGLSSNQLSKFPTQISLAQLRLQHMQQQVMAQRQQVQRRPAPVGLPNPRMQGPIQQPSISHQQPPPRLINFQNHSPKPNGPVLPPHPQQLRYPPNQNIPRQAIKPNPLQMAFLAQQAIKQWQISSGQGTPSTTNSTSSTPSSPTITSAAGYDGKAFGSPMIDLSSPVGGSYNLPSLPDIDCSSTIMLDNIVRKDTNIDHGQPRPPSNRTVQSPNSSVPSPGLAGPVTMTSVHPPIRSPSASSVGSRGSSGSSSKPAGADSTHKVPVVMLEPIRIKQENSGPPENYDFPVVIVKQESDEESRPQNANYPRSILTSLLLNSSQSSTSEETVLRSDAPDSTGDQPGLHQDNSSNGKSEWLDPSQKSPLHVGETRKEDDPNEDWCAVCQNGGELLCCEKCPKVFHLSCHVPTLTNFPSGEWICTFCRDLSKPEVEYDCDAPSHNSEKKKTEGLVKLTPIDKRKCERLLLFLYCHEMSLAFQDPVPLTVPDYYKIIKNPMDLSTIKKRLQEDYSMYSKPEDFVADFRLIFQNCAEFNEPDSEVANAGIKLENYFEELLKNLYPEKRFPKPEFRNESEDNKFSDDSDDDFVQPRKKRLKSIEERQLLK
# Conditions: Compound concentration 10.0 uM, Protein concentration 2.0 uM
structure (smiles),measurement,value
COc1ccccc1S(=O)(=O)Nc1ccc2c(c1)CN(C)C(=O)N2,ΔTm,0.62 °C

# From ChEMBL document CHEMBL4649994
